Out of some 5,500 compounds screened, about 2,000 (36%) were called active. About 18% were inconclusive and are not listed. Rule as the data show it: active = normalized growth mostly below about 0.91 (no sharp cut-off); inconclusive = no clear call, values can overlap the other calls; inactive = mostly above about 0.92. The list shows a part of the results.
Assay: chemical genetic growth profiling, strain panel (AID 1159580);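 also: tested at 20 µM; growth read once vehicle control cultures reached saturation at 30 °C; 1 = growth at the plate median or of vehicle wells; lower values mean less growth of the strain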
Conditions: growth OD
[1] = S. cerevisiae deletion strains, locus YDL101C, strain DUN1, active compounds read low
[2] = S. cerevisiae deletion strains, locus YHR030C, strain SLT2, active compounds read low

Measured: normalized growth

O=C(NOC(=O)c1ccccc1)c1ccccc1
active: S. cerevisiae deletion strains, locus YAR019C, strain CDC15, active compounds read low 0.0906 | S. cerevisiae deletion strains, locus YBL105C, strain PKC1, active compounds read low 0.0874 | S. cerevisiae deletion strains, locus YBR135W, strain CKS1, active compounds read low 0.0902 | S. cerevisiae deletion strains, locus YBR136W, strain MEC1, active compounds read low 0.0871 | S. cerevisiae deletion strains, locus YBR160W, strain CDC28, active compounds read low 0.091 | S. cerevisiae deletion strains, locus YDL017W, strain CDC7, active compounds read low 0.0875 | S. cerevisiae deletion strains, locus YDL028C, strain MPS1, active compounds read low 0.0868 | [1] 0.102 | S. cerevisiae deletion strains, locus YDL108W, strain KIN28, active compounds read low 0.0859 | S. cerevisiae deletion strains, locus YDL132W, strain cdc53, active compounds read low 0.0913 | S. cerevisiae deletion strains, locus YDL214C, strain PRR2, active compounds read low 0.0898 | S. cerevisiae deletion strains, locus YDR052C, strain DBF4, active compounds read low 0.0867 | S. cerevisiae deletion strains, locus YDR054C, strain cdc34, active compounds read low 0.0943 | S. cerevisiae deletion strains, locus YDR226W, strain ADK1, active compounds read low 0.0848 | S. cerevisiae deletion strains, locus YDR477W, strain SNF1, active compounds read low 0.0987 | S. cerevisiae deletion strains, locus YER123W, strain YCK3, active compounds read low 0.0956 | S. cerevisiae deletion strains, locus YER133W, strain GLC7, active compounds read low 0.0938 | S. cerevisiae deletion strains, locus YFL009W, strain cdc4, active compounds read low 0.093 | S. cerevisiae deletion strains, locus YFL029C, strain CAK1, active compounds read low 0.089 | S. cerevisiae deletion strains, locus YFR003C, strain YPI1, active compounds read low 0.0861 | S. cerevisiae deletion strains, locus YFR019W, strain FAB1, active compounds read low 0.101 | S. cerevisiae deletion strains, locus YFR028C, strain CDC14, active compounds read low 0.0859 | S. cerevisiae deletion strains, locus YGR040W, strain KSS1, active compounds read low 0.103 | S. cerevisiae deletion strains, locus YGR052W, strain FMP48, active compounds read low 0.111 | S. cerevisiae deletion strains, locus YGR092W, strain DBF2, active compounds read low 0.104 | [2] 0.114 | S. cerevisiae deletion strains, locus YHR079C, strain IRE1, active compounds read low 0.112 | S. cerevisiae deletion strains, locus YHR082C, strain KSP1, active compounds read low 0.153 | S. cerevisiae deletion strains, locus YHR205W, strain SCH9, active compounds read low -0.00347 | S. cerevisiae deletion strains, locus YIL147C, strain SLN1, active compounds read low 0.0859 | S. cerevisiae deletion strains, locus YJL095W, strain BCK1, active compounds read low 0.107 | S. cerevisiae deletion strains, locus YJL128C, strain PBS2, active compounds read low 0.097 | S. cerevisiae deletion strains, locus YJL157C, strain FAR1, active compounds read low 0.0897 | S. cerevisiae deletion strains, locus YJR016C, strain ILV3, active compounds read low 0.0894 | S. cerevisiae deletion strains, locus YJR066W, strain TOR1 (second series), active compounds read low 0.0928 | S. cerevisiae deletion strains, locus YJR066W, strain TOR1, active compounds read low 0.133 | S. cerevisiae deletion strains, locus YKL048C, strain ELM1, active compounds read low 0.111 | S. cerevisiae deletion strains, locus YKL067W, strain YNK1, active compounds read low 0.0892 | S. cerevisiae deletion strains, locus YKL101W, strain HSL1, active compounds read low 0.103 | S. cerevisiae deletion strains, locus YKL193C, strain SDS22, active compounds read low 0.0889 | S. cerevisiae deletion strains, locus YKL203C, strain TOR2, active compounds read low 0.097 | S. cerevisiae deletion strains, locus YLR113W, strain HOG1, active compounds read low 0.138 | S. cerevisiae deletion strains, locus YLR133W, strain CKI1, active compounds read low 0.0893 | S. cerevisiae deletion strains, locus YLR403W, strain SFP1, active compounds read low 0.00282 | S. cerevisiae deletion strains, locus YML070W, strain DAK1, active compounds read low 0.109 | S. cerevisiae deletion strains, locus YMR001C, strain CDC5, active compounds read low 0.0891 | S. cerevisiae deletion strains, locus YMR205C, strain PFK2 (second series), active compounds read low 0.0877 | S. cerevisiae deletion strains, locus YMR277W, strain FCP1, active compounds read low 0.0919 | S. cerevisiae deletion strains, locus YNL006W, strain LST8, active compounds read low 0.0825 | S. cerevisiae deletion strains, locus YNL020C, strain ARK1, active compounds read low 0.0971 | S. cerevisiae deletion strains, locus YNL161W, strain CBK1, active compounds read low 0.0976 | S. cerevisiae deletion strains, locus YNL183C, strain NPR1, active compounds read low 0.109 | S. cerevisiae deletion strains, locus YNL207W, strain RIO2, active compounds read low 0.0878 | S. cerevisiae deletion strains, locus YNL222W, strain SSU72, active compounds read low 0.0863 | S. cerevisiae deletion strains, locus YNL307C, strain MCK1 (second series), active compounds read low 0.112 | S. cerevisiae deletion strains, locus YOL078W, strain AVO1, active compounds read low 0.0891 | S. cerevisiae deletion strains, locus YOL136C, strain PFK27, active compounds read low 0.0994 | S. cerevisiae deletion strains, locus YOR061W, strain CKA2, active compounds read low 0.0894 | S. cerevisiae deletion strains, locus YOR119C, strain RIO1, active compounds read low 0.108 | S. cerevisiae deletion strains, locus YOR231W, strain MKK1, active compounds read low 0.111 | S. cerevisiae deletion strains, locus YOR329C, strain SCD5, active compounds read low 0.0866 | S. cerevisiae deletion strains, locus YPL031C, strain PHO85, active compounds read low 0.102 | S. cerevisiae deletion strains, locus YPL153C, strain RAD53, active compounds read low 0.0967 | S. cerevisiae deletion strains, locus YPL204W, strain HRR25, active compounds read low 0.1 | S. cerevisiae deletion strains, locus YPL209C, strain IPL1, active compounds read low 0.0841 | S. cerevisiae deletion strains, locus YPL256C, strain CLN2, active compounds read low 0.167 | S. cerevisiae deletion strains, locus YPR025C, strain CCL1, active compounds read low 0.091 | S. cerevisiae deletion strains, locus YPR106W, strain ISR1, active compounds read low 0.0869 | S. cerevisiae deletion strains, locus YPR111W, strain DBF20, active compounds read low 0.09 | S. cerevisiae deletion strains, strain NNK1, active compounds read low 0.0922 | S. cerevisiae deletion strains, strain TSCII, active compounds read low 0.0892

C(=C(c1ccccc1)c1ccccc1)N1CCC1
inactive: S. cerevisiae deletion strains, locus YAL013W, strain DEP1, active compounds read low 1 | S. cerevisiae deletion strains, locus YBR229C, strain ROT2, active compounds read low 0.993 | [1] 0.96 | S. cerevisiae deletion strains, locus YDL134C, strain PPH21, active compounds read low 1.01 | S. cerevisiae deletion strains, locus YDR150W, strain NUM1, active compounds read low 0.87 | S. cerevisiae deletion strains, locus YEL061C, strain CIN8, active compounds read low 0.99 | S. cerevisiae deletion strains, locus YGR078C, strain PAC10, active compounds read low 0.997 | S. cerevisiae deletion strains, locus YGR229C, strain SMI1, active compounds read low 1 | [2] 0.972 | S. cerevisiae deletion strains, locus YHR087W, strain rtc3, active compounds read low 0.984 | S. cerevisiae deletion strains, locus YJL187C, strain SWE1, active compounds read low 1 | S. cerevisiae deletion strains, locus YJR043C, strain POL32, active compounds read low 1 | S. cerevisiae deletion strains, locus YJR075W, strain HOC1, active compounds read low 0.984 | S. cerevisiae deletion strains, locus YLR039C, strain RIC1, active compounds read low 1.01 | S. cerevisiae deletion strains, locus YLR058C, strain SHM2 (second series), active compounds read low 0.998 | S. cerevisiae deletion strains, locus YLR085C, strain ARP6, active compounds read low 0.998 | S. cerevisiae deletion strains, locus YLR262C, strain YPT6, active compounds read low 1.02 | S. cerevisiae deletion strains, locus YML094W, strain GIM5, active compounds read low 0.975 | S. cerevisiae deletion strains, locus YMR219W, strain ESC1, active compounds read low 0.988 | S. cerevisiae deletion strains, locus YMR263W, strain SAP30, active compounds read low 0.987 | S. cerevisiae deletion strains, locus YMR307W, strain GAS1, active compounds read low 1.02 | S. cerevisiae deletion strains, locus YNL153C, strain GIM3, active compounds read low 0.988 | S. cerevisiae deletion strains, locus YNL298W, strain CLA4 (second series), active compounds read low 1 | S. cerevisiae deletion strains, locus YNL322C, strain KRE1, active compounds read low 0.991 | S. cerevisiae deletion strains, locus YNR030W, strain Alg12, active compounds read low 1.03 | S. cerevisiae deletion strains, locus YPL055C, strain LGE1, active compounds read low 0.854 | S. cerevisiae deletion strains, locus YPL241C, strain CIN2, active compounds read low 0.9 | S. cerevisiae deletion strains, locus YPR135W, strain CTF4, active compounds read low 1.03 | S. cerevisiae strains, strain wild type, active compounds read low 1.01

Source: PubChem BioAssay AID1159580 (chemical genetic matrix, 2015)
